For twelve molecules, residual activity results are on record in ChEMBL document CHEMBL2218924, “A broad activity screen in support of a chemogenomic map for kinase signalling research and drug discovery” (Biochem J, 2013).

Assay [1] deals with T1, AMP-activated protein kinase, AMPK (Homo sapiens) (UniProt P54646+O43741+P54619+Q9UGJ0+Q9Y478+Q13131+Q9UGI9). To be noted: at 1 µM.
Assay [2] has as its target T1, AMP-activated protein kinase, AMPK (Homo sapiens). To be noted: at 10 µM.
Assay [3] has as its target T2, Mitogen-activated protein kinase kinase kinase 5 (Homo sapiens) (UniProt Q99683).
T2 sequence (whole entry): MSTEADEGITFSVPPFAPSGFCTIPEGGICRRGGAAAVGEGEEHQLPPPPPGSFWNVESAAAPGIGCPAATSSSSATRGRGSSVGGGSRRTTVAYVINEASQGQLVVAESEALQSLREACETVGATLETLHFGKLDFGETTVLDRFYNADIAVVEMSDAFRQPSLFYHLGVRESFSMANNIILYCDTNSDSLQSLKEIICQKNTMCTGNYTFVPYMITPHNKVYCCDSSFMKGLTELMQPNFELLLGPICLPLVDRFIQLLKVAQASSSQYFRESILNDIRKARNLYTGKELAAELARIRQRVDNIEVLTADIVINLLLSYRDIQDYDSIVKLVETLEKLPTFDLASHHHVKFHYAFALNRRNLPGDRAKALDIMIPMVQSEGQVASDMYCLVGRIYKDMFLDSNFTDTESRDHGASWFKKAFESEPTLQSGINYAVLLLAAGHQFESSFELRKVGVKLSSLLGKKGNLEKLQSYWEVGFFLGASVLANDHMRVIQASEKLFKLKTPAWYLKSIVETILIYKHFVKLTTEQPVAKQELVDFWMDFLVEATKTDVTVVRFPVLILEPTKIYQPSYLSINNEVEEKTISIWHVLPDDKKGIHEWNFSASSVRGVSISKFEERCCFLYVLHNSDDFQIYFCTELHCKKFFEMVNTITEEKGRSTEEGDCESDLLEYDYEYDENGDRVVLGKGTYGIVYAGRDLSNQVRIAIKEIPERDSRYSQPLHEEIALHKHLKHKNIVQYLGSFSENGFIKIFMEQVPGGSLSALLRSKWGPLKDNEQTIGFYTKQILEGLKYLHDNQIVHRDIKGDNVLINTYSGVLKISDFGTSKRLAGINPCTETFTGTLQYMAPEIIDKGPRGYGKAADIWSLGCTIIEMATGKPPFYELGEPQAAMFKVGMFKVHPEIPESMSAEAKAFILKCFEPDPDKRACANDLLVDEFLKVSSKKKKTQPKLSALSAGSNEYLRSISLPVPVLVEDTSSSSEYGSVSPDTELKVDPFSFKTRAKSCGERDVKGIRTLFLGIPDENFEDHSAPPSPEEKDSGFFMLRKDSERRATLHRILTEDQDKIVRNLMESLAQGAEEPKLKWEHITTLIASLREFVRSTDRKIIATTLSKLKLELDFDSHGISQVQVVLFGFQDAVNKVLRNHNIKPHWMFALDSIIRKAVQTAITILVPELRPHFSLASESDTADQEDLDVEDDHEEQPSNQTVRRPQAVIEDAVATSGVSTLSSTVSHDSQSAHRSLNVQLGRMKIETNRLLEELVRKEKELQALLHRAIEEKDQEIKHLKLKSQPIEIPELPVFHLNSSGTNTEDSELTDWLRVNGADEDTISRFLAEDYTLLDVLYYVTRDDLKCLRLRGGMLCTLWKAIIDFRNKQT
To be noted: at 1 µM.

Assay [4] deals with Platelet-derived growth factor receptor alpha (Homo sapiens) (UniProt P16234). To be noted: at 1 µM.
Assay [5] shares this target. The conditions noted are these: at 10 µM.
Assay [6] concerns the target Platelet-derived growth factor receptor beta (Homo sapiens) (UniProt P09619). To be noted: at 1 µM.
Assay [7] has the same target. The conditions noted are these: at 10 µM.
The target of assay [8] is T3, 3-phosphoinositide-dependent protein kinase 1 (Homo sapiens) (UniProt O15530).
T3 sequence (whole entry): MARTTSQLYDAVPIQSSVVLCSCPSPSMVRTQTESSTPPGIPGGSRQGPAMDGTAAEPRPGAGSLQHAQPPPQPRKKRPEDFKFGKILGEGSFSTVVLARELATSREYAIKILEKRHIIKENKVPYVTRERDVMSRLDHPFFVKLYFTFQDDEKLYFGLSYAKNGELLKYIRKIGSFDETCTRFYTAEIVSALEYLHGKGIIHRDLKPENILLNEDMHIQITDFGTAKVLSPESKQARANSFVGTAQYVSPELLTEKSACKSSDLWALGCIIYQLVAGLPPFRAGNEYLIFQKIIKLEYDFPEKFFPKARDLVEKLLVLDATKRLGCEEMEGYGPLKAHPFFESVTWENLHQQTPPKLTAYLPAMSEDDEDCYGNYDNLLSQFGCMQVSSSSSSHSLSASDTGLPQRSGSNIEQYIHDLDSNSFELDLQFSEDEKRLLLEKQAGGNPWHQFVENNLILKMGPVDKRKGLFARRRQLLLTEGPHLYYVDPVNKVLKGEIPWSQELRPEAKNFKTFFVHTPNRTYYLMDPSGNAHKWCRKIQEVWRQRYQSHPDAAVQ
The conditions noted are these: at 1 µM.

Assay [9] deals with T3, 3-phosphoinositide-dependent protein kinase 1 (Homo sapiens). To be noted: at 10 µM.
Assay [10] addresses RAC-alpha serine/threonine-protein kinase (Homo sapiens) (UniProt P31749). The conditions noted are these: at 1 µM.
The target is the same in assay [11]. The conditions noted are these: at 10 µM.
Assay [12] addresses RAC-gamma serine/threonine-protein kinase (Homo sapiens) (UniProt Q9Y243). The conditions noted are these: at 1 µM.
In assay [13] the target is T4, Activin receptor type-1B (Homo sapiens) (UniProt P36896).
T4 sequence (whole entry): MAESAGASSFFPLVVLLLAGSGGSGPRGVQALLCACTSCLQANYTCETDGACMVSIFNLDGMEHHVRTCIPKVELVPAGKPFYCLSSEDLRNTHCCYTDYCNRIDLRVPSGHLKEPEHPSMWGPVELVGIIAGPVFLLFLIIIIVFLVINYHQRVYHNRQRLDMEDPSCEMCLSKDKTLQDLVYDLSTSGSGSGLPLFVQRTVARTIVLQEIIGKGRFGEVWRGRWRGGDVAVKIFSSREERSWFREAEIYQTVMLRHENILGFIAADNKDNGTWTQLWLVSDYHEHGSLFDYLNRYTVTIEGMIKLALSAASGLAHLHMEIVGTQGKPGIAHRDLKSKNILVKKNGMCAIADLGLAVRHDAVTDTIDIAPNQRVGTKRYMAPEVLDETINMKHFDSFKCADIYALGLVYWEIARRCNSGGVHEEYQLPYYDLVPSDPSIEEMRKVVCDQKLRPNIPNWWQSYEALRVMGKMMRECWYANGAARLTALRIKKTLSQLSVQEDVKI
The conditions noted are these: at 1 µM.

For assay [14], the target named is T4, Activin receptor type-1B (Homo sapiens). To be noted: at 10 µM.
The target in assay [15] is T5, AMP-activated protein kinase (AMPK) alpha-1/beta-1/gamma-1 (Homo sapiens) (UniProt P54619+Q9Y478+Q13131). The conditions noted are these: at 1 µM.
Assay [16] concerns the target T5, AMP-activated protein kinase (AMPK) alpha-1/beta-1/gamma-1 (Homo sapiens). To be noted: at 10 µM.
Assay [17] addresses T6, NUAK family SNF1-like kinase 1 (Homo sapiens) (UniProt O60285).
T6 sequence (whole entry): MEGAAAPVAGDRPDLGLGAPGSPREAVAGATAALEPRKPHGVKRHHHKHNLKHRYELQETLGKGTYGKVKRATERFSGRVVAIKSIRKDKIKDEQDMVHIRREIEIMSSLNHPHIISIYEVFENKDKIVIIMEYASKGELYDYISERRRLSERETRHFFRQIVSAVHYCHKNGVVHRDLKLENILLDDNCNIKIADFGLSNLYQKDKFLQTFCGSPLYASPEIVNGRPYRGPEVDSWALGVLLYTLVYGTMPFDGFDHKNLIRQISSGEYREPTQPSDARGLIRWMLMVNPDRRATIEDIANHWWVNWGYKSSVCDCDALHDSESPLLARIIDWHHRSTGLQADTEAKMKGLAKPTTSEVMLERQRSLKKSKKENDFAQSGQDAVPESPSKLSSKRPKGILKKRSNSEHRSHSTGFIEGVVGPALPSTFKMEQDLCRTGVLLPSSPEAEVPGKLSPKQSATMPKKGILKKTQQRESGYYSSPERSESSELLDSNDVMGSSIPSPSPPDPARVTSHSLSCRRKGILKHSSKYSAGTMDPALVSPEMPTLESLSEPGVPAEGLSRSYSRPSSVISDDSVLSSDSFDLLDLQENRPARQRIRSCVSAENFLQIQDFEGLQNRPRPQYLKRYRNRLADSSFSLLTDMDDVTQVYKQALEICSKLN
To be noted: at 1 µM.

Assay [18] concerns the target T6, NUAK family SNF1-like kinase 1 (Homo sapiens). The conditions noted are these: at 10 µM.
In assay [19] the target is cAMP-dependent protein kinase catalytic subunit alpha (Homo sapiens) (UniProt P17612). The conditions noted are these: at 1 µM.
The target is the same in assay [20]. The conditions noted are these: at 10 µM.

Platelet-derived growth factor receptor beta (Homo sapiens), sequence (P09619 whole entry): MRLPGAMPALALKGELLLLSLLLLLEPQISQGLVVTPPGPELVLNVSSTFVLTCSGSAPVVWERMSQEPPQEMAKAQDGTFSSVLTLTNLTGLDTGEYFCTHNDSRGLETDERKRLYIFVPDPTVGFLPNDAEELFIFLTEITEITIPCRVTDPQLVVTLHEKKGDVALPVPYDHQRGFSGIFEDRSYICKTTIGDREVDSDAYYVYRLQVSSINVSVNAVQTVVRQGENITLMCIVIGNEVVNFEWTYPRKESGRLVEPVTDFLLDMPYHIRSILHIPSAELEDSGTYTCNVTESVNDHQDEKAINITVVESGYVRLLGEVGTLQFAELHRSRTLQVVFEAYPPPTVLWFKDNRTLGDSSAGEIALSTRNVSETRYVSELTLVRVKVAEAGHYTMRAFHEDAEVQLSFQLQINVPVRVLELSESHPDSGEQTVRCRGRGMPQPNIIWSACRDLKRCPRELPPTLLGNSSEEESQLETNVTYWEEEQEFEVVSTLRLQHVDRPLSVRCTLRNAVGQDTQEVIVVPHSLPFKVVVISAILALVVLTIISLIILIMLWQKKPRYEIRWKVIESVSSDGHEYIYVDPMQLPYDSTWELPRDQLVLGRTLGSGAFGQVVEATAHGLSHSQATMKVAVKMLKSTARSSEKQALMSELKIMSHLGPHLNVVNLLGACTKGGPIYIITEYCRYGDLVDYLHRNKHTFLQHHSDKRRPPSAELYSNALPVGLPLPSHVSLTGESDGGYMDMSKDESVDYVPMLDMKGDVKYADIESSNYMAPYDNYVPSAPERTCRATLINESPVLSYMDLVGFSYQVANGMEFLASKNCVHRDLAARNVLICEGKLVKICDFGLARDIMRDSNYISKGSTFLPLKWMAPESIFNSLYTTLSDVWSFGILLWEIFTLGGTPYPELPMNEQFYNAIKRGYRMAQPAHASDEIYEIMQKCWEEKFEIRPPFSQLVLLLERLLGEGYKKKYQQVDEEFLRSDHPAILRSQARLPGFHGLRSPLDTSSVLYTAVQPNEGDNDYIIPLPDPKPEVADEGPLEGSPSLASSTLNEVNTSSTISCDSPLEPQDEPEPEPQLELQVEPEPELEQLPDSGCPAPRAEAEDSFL
T5 sequence (P54619 whole entry): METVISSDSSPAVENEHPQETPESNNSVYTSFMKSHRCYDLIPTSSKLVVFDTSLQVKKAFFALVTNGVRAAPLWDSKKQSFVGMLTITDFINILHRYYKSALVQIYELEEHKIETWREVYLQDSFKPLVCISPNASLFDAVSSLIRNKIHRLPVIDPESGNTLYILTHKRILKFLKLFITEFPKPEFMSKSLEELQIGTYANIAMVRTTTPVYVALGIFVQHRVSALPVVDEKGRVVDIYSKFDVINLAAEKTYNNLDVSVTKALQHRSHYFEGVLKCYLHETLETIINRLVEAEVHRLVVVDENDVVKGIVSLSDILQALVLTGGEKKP
T5 sequence (Q13131 whole entry partner): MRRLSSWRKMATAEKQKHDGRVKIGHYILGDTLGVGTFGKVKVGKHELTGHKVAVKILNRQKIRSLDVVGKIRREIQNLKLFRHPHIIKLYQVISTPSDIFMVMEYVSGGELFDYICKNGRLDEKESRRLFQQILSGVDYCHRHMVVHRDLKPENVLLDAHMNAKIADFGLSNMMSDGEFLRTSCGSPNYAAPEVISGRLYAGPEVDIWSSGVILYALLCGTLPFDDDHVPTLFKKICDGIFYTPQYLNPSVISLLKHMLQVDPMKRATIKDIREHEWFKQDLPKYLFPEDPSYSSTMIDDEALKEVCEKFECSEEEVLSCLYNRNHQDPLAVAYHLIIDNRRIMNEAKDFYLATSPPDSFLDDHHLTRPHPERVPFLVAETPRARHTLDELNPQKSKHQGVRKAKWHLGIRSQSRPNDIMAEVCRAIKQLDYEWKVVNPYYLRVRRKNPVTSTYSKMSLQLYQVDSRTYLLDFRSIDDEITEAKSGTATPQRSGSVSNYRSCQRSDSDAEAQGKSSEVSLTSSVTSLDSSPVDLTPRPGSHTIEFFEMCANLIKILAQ
T5 sequence (Q9Y478 2-270 partner limits assumed): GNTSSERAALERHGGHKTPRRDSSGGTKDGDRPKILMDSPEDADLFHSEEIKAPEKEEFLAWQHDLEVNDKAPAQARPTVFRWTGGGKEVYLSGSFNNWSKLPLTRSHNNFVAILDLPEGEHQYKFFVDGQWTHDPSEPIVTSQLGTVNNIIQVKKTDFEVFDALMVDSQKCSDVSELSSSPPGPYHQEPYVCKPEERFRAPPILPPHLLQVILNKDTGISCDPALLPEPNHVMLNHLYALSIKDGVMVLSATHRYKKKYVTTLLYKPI
RAC-gamma serine/threonine-protein kinase (Homo sapiens), sequence (Q9Y243 whole entry): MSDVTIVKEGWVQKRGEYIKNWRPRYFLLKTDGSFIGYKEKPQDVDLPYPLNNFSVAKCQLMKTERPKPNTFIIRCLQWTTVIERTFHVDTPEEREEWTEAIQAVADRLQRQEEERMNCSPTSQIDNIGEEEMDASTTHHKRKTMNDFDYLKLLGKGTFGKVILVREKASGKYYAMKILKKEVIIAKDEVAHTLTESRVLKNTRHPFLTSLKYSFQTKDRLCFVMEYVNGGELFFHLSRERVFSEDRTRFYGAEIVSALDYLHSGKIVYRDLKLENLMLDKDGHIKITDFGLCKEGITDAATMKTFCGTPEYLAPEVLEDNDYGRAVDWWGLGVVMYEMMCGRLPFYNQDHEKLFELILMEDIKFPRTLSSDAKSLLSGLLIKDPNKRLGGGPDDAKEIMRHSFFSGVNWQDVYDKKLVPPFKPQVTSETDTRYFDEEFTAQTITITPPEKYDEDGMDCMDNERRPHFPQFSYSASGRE
Platelet-derived growth factor receptor alpha (Homo sapiens), sequence (P16234 whole entry): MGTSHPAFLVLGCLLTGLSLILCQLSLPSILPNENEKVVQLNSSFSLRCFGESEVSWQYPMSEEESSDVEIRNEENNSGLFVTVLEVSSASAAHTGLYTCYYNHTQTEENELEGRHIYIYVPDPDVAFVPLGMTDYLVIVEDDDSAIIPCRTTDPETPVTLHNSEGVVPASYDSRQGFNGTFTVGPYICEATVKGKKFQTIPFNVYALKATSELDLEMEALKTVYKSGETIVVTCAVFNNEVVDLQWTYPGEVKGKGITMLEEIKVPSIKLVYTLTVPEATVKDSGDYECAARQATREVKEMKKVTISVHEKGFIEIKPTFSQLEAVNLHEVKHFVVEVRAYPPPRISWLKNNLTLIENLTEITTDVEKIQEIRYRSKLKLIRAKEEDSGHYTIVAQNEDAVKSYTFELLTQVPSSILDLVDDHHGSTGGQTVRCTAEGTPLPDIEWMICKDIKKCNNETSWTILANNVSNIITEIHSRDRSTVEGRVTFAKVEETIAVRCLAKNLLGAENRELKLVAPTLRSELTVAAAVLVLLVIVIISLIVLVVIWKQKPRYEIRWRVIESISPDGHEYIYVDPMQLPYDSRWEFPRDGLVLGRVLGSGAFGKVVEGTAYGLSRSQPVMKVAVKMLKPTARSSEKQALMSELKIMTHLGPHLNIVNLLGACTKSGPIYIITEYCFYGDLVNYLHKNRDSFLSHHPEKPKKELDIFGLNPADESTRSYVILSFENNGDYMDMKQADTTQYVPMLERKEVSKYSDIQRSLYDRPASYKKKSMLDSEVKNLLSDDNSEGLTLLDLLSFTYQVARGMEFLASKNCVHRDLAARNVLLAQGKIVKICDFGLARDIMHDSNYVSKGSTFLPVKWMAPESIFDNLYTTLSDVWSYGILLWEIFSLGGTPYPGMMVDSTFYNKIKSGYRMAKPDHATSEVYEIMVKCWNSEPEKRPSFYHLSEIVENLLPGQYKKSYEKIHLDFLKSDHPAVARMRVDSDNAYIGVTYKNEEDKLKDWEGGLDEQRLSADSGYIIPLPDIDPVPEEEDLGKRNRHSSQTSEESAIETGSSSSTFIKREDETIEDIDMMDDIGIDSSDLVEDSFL
RAC-alpha serine/threonine-protein kinase (Homo sapiens), sequence (P31749 whole entry): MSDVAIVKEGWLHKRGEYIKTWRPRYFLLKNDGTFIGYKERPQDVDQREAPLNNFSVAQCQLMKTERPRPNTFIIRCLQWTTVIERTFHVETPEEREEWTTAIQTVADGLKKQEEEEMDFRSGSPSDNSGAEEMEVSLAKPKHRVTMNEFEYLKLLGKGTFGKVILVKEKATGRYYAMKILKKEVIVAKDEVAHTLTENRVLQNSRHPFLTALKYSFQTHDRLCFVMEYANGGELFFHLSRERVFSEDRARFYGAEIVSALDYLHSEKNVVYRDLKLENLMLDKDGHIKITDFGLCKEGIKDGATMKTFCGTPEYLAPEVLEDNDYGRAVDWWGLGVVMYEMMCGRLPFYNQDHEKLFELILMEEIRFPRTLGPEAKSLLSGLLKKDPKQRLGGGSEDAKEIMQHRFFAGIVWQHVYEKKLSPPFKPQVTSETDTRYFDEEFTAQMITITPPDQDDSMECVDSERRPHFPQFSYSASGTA

On to `O=C1c2ccccc2-c2nc3nnnn3nc21`, for which the residual activity in [1] was 122%; in [2] it was 75%; in assay [3], 107%; in [4], 128%; in assay [5] it was 111%; in [6], 120%. Further, the residual activity in assay [7] came to 111%; in assay [8] it was 121%; in assay [9], 116%; in [10], 103%; in assay [11], 112%; in assay [12], 117%.
As to `CC(C)(C)c1nc2c3ccc(F)cc3c3c(=O)[nH]ccc3c2[nH]1`, the residual activity in assay [10] is 98%; in [11], 104%.
As to `N/C(=N\[N+](=O)[O-])N/N=C\c1ccc(-c2cccc([N+](=O)[O-])c2)o1`, the residual activity in assay [1] was found to be 90%; in [2], 97%; in assay [3] it was 96%; in assay [4], 83%; in [5] it was 54%; in assay [6], 100%. In addition, the residual activity in assay [7] was found to be 60%; in assay [12], 77%.
For `CC(C)(C)c1cc(C=C(C#N)C#N)cc(Br)c1O`, the residual activity in assay [13] stood at 114%; in [14] it was 48%; in [15], 110%; in [16] it was 53%; in [1], 97%; in assay [17] it was 116%. Also, the residual activity in assay [18] came out at 106%; in assay [3], 108%; in assay [4] it was 120%; in assay [5] it was 106%; in assay [6] it was 103%; in assay [7], 103%. The residual activity in assay [8] came out at 102%; in assay [10], 98%; in [11], 102%; in [12], 106%.
As to `COc1cc2ncnc(Nc3cccc(Cl)c3)c2cc1OC`, the residual activity in [10] is 86%.
As for `CC(=O)O/N=C1\C(=C2\C(=O)Nc3cc(Br)ccc32)Nc2ccccc21`, the residual activity turned out to be 115% in [10] and 109% in assay [11].
For the molecule `C[S+]([O-])c1ccc(-c2nc(-c3ccc(F)cc3)c(-c3ccncc3)[nH]2)cc1` (stereo unspecified), the residual activity in assay [13] was determined as 87%; in [14] it was 23%; in assay [15] it was 109%; in assay [16], 94%; in assay [1], 104%; in assay [2] it was 90%. Moreover, the residual activity was found to be 97% in assay [17]; 94% in [18]; 138% in assay [3]; 110% in assay [4]; 108% in [5]; 120% in [6]. The residual activity was determined as 120% in assay [7]; 117% in [8]; 107% in assay [9]; 105% in assay [19]; 102% in assay [10]; 105% in [11]. In addition, in [12], the residual activity came to 117%.
Take `COc1cc(OC)c(/C=C2\C(=O)Nc3ccccc32)c(OC)c1`: the residual activity in assay [15] is 104%; in assay [16] it was 82%; in assay [2], 95%; in assay [17], 102%; in assay [18] it was 84%; in [3] it was 91%. In addition, the residual activity in assay [4] stood at 82%; in assay [5] it was 69%; in [19], 100%; in assay [20], 91%; in assay [12] it was 103%.
In the case of `CCc1nc(-c2ccc(OC)cc2)[nH]c1-c1ccncc1`, the residual activity in assay [15] was determined as 101%; in assay [4] it was 114%; in [5] it was 109%; in assay [6], 110%; in assay [7] it was 108%; in assay [8], 110%. For the same molecule, the residual activity in assay [9] stood at 101%; in [10] it was 113%; in assay [11] it was 108%.
For `CN[C@@H]1C[C@H]2O[C@@](C)([C@@H]1OC)n1c3ccccc3c3c4c(c5c6ccccc6n2c5c31)C(=O)NC4`, the residual activity was found to be 8% in assay [17], 1% in assay [18], 1% in [8] and 0% in assay [9].
Turning to `COC(=O)[C@@]1(O)C[C@H]2O[C@]1(C)n1c3ccccc3c3c4c(c5c6ccccc6n2c5c31)C(=O)NC4`, the residual activity in assay [13] was 24%; in assay [14] it was 0%; in assay [15] it was -1%; in assay [16], 0%; in assay [1], -5%; in assay [2], 1%. The residual activity stood at 1% in assay [17]; 1% in assay [18]; 0% in [3]; 32% in assay [4]; 8% in assay [5]; 46% in [6]. Moreover, the residual activity in assay [7] was 8%; in assay [8] it was -1%; in [9], 0%; in assay [19], 7%; in assay [20], 3%; in assay [10], 101%. The residual activity is 37% in [11] and 11% in assay [12].
For the molecule `NC(=O)c1ccc2[nH]c(-c3ccc(Oc4ccc(Cl)cc4)cc3)nc2c1`, the residual activity in [10] turned out to be 109%; in [11], 112%.
